Experimental data as given in publication PMC4336329 (PLoS ONE, 2015).
In all, about 310,000 compounds went through this assay and about 14,000 (4.5%) showed an effect of 50% or more. The effect is printed as a negative number. The list comes from a sample in which strong results are over-represented; it also holds similar structures and randomly drawn compounds.

Each compound was assayed against human ether-à-go-go-related gene (hERG) potassium channel (human, UniProt Q12809) (assay: primary screen, population patch clamp on CHO cells stably expressing hERG; higher = less effect of the substance).
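Further: peak tail current of the secondary pulse compared with the same well before compound.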

human ether-à-go-go-related gene (hERG) potassium channel, sequence (Q12809 whole entry, looked up): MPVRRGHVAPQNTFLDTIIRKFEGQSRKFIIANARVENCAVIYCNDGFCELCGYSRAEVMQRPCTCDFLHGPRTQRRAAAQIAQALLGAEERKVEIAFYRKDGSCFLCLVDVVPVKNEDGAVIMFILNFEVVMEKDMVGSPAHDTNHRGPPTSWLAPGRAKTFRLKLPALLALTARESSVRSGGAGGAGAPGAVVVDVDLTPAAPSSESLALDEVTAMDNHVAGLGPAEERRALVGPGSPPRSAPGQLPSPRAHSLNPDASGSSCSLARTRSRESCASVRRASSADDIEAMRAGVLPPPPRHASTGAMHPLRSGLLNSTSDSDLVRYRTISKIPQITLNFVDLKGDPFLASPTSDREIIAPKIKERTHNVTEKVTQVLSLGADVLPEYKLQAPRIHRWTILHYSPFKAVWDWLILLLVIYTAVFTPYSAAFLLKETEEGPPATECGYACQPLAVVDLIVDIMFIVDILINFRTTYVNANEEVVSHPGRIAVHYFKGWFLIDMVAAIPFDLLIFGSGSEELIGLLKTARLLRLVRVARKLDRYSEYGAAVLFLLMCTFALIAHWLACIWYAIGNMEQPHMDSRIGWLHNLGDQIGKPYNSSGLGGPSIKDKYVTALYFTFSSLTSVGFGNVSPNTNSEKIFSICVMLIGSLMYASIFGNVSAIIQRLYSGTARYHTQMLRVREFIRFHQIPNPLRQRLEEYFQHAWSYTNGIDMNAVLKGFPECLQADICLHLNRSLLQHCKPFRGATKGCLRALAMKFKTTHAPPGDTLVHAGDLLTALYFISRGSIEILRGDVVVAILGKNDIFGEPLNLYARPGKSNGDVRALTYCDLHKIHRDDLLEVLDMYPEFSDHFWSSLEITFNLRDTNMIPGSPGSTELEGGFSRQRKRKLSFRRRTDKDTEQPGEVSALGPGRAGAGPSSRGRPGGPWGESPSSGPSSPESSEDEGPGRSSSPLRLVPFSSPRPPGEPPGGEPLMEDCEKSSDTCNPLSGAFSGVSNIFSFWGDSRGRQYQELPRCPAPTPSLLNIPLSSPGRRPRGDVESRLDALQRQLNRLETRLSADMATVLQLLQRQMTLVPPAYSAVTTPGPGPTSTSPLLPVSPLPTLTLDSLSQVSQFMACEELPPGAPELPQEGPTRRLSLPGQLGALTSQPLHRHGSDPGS

Q: For `O=C(c1ccccc1)N1N=C(c2ccccc2)CC1c1ccccc1[N+](=O)[O-]` (stereo not drawn), which “hERG current change (%, negative = inhibition) at 10uM” value is on record?
A: 13.4%

Q: `O=C(C1COc2ccccc2O1)N1CCN(c2ccccc2O)CC1` (stereo not drawn) was tested. Which “hERG current change (%, negative = inhibition) at 10uM” value did it give?
A: -12.5%

Q: `COc1cccc(OCCOCC(O)CN2CCN(Cc3ccc(Cl)cc3)CC2)c1.Cl` (stereo not drawn) was tested. Which “hERG current change (%, negative = inhibition) at 10uM” value did it give?
A: -72.3%

Q: `CCc1cc(=O)oc2cc(C)cc(OC(C)C(=O)NCCN3CCOCC3)c12` (stereo not drawn) was tested. Which “hERG current change (%, negative = inhibition) at 10uM” value did it give?
A: 4.16%

Q: With `Cc1cccc2sc(N(CCCN(C)C)C(=O)CN3C(=O)c4ccccc4C3=O)nc12.Cl` as the compound, how does the “hERG current change (%, negative = inhibition) at 10uM” value read?
A: -11.2%

Q: With `Cn1cc(CN2CCC(C(O)c3cccs3)CC2)c(-c2cccc(Cl)c2)n1` (stereo not drawn) as the compound, how does the “hERG current change (%, negative = inhibition) at 10uM” value read?
A: -57%

Q: Which “hERG current change (%, negative = inhibition) at 10uM” value does the source give for `COc1ccc2cc(C(c3nnnn3C3CCCCC3)N3CCCCCC3)c3nnnn3c2c1` (stereo not drawn) here?
A: 4.6%

Q: How did the “hERG current change (%, negative = inhibition) at 10uM” value turn out when `COc1ccc(-c2csc(Nc3cccc(C)n3)n2)cc1C` was run?
A: 5.87%

Q: For `Cn1c(=O)c(=O)n(C)c2cc(N3CCOCC3)c(NS(=O)(=O)c3ccc(Br)cc3)cc21`, which “hERG current change (%, negative = inhibition) at 10uM” value is on record?
A: -27%

Q: `O=C(CN1CCCCCCC1)Nc1cc(Cl)cc(Cl)c1` was tested. Which “hERG current change (%, negative = inhibition) at 10uM” value did it give?
A: 1.75%

Q: Which “hERG current change (%, negative = inhibition) at 10uM” value does the source give for `CCc1ccc(C(C)NC(=O)/C(C#N)=C\c2cn[nH]c2-c2ccccc2)cc1` (stereo not drawn) here?
A: -1.91%

Q: `CCN1CCN(c2cc(C)c3cc(NC(=S)N4CCCCC4)ccc3n2)CC1` was tested. Which “hERG current change (%, negative = inhibition) at 10uM” value did it give?
A: -50.1%

Q: How did the “hERG current change (%, negative = inhibition) at 10uM” value turn out when `Cc1ccc(S(=O)(=O)Cn2nnnc2C(C(C)C)N2CCC(C(N)=O)CC2)cc1` (stereo not drawn) was run?
A: 19%

Q: How did the “hERG current change (%, negative = inhibition) at 10uM” value turn out when `COc1ccc(Nc2ncnc3ccc([N+](=O)[O-])cc23)c(OC)c1` was run?
A: -0.867%

Q: With `CC(CNC(=O)c1ccc(OC2CCN(Cc3ccccn3)CC2)cc1)Oc1cccnc1` (stereo not drawn) as the compound, how does the “hERG current change (%, negative = inhibition) at 10uM” value read?
A: -21.9%

Q: Which “hERG current change (%, negative = inhibition) at 10uM” value does the source give for `COc1cccc(C(=O)NCCCNC(=O)c2cccc(OC)c2)c1` here?
A: 1.43%

Q: Which “hERG current change (%, negative = inhibition) at 10uM” value does the source give for `CC(C)(C)SCCNC(=O)CSCc1ccc([N+](=O)[O-])cc1` here?
A: -63.1%

Q: For `Cl.O=C(NN1CCN(Cc2ccccc2)CC1)c1ccc(N2CCOCC2)c([N+](=O)[O-])c1`, which “hERG current change (%, negative = inhibition) at 10uM” value is on record?
A: -66.6%

Q: With `Fc1cc(Br)ccc1NC(=S)NCCc1ccccc1` as the compound, how does the “hERG current change (%, negative = inhibition) at 10uM” value read?
A: -1.43%

Q: Which “hERG current change (%, negative = inhibition) at 10uM” value does the source give for `COC(=O)CSc1nc2nc(C)cc(C)n2n1` here?
A: 4.29%

Q: With `CN(C(=O)c1cc(COc2ccc(F)c(F)c2)on1)C1CCOC1` (stereo not drawn) as the compound, how does the “hERG current change (%, negative = inhibition) at 10uM” value read?
A: -13.1%
